# Measurements as given in PubChem BioAssay (NCATS).
# Inconclusive results are not listed. Where a call stands in place of a potency, no number is given. Activity calls are given as the source filed them. The call rests on the fitted dose curve; in most records, active means well fitted inhibition curve with a large enough effect in the signal ratio, with a control signal flat (not every such curve was filed as active); inconclusive means small, poorly fitted or top-dose-only effect, or effect the other way, or a change in a side signal; inactive means no such curve, though single readings can be large or run the other way; the % refers to the signal ratio.
# Molecular target: Peroxisome proliferator-activated receptor delta (Homo sapiens) (UniProt Q03181)
# Test: qHTS assay for small molecule antagonists of peroxisome proliferator-activated receptor delta signaling (AID 588535)
# Conditions: HEK293T PPARd-UAS-bla, beta-lactamase FRET ratio, 18 h; series mostly up to 76.7 µM
# Source text: NIH Chemical Genomics Center [NCGC] U.S. Environmental Protection Agency [EPA] National Institutes of Environmental Health Sciences [NIEHS] National Toxicology Program [NTP] NCGC Assay Overview The Peroxisome proliferator-activated receptors (PPARs) are lipid-activated transcription factors of the nuclear receptor superfamily with three distinct subtypes namely PPAR alpha, PPAR delta (also called PPAR beta) and PPAR gamma. All these subtypes heterodimerizes with Retinoid X receptor (RXR) and have different physiological functions. […] This role of PPAR delta implicates the potential use of its ligands in the treatment of metabolic disorders.
# NCGC Assay Protocol Summary Using a beta-lactamase reporter-gene under control Peroxisome Proliferator-Activated Receptor delta (PPAR-delta) response element, a cell-based assay [GeneBLAzer (PPAR-delta-UAS-bla assay developed by Invitrogen] was used to measure PPAR-delta ligands signaling. GeneBLAzer PPAR-delta-UAS-bla HEK293T cells were used with assay medium containing 2% charcoal/dextran FBS. The assay was performed in clear bottom black Greiner 1536-well plates. Library compounds were measured for their ability to inhibit the reporter gene activity. Compounds were screened in a titration series in 1536-well format. The fluorescence intensity (405 nm excitation, 460/530 nm emission) was measured using an EnVision plate reader. […] Concentration-response titration points for each compound were fitted to the Hill equation yielding concentrations of half-maximal inhibition (IC50) and maximal response (efficacy) values. qHTS protocol for PPAR-delta beta-lactamase assay in antagonist mode [Step] [Parameter] [Value] [Description] 1. Reagent; 5 uL; 4000 cells/well 2. Incubation; 37 C for 5 hrs 3. Compounds; 23 nL; 0.59 nM to 92 uM 4. […] Incubation; 37 C for 18 hrs 7. Detection reagent; 1 uL of CCF4-dye 8. Incubation; RT for 2 hrs 9. Detection; Fluorescence; Envision plate reader
# Peroxisome proliferator-activated receptor delta (Homo sapiens), sequence (Q03181 whole entry, looked up): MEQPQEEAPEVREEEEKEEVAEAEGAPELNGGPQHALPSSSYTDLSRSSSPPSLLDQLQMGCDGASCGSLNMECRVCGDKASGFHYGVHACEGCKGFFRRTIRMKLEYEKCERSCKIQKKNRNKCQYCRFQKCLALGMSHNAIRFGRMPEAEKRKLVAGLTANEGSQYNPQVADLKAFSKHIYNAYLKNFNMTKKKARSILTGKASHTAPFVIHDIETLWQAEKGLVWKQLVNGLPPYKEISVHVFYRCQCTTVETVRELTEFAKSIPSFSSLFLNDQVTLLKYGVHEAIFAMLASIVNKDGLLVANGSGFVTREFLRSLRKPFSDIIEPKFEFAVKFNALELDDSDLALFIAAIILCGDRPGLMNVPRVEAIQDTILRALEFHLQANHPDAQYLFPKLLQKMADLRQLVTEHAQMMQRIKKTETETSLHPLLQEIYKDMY
row,SMILES,Potency
1,O=Cc1ccc(Cl)cc1,inactive
2,O=C(O)/C=C/C(=O)O,inactive
3,CCC(C)(C)OC,inactive
4,FB(F)F,inactive
5,CC(C)(c1cc(Br)c(OCC(Br)CBr)c(Br)c1)c1cc(Br)c(OCC(Br)CBr)c(Br)c1 (stereo not given),inactive
6,NS(=O)(=O)O,inactive
7,CN(C)CCCNCCCN,inactive
8,CC(C)Nc1ccccc1,inactive
9,Nc1cccc(O)c1,inactive
10,COC(=O)CCC(=O)OC,inactive
11,FC(F)(F)c1ccccc1Cl,inactive
12,Cc1ccc(C)c([N+](=O)[O-])c1,inactive
13,Cc1cscn1,inactive
14,C=CCCCC,inactive
15,C=C(C)C(=O)OCC(C)C,inactive
16,CC(C)=C1CCC(C)CC1=O (stereo not given),inactive
17,O=C(O)c1cccc(Cl)c1Cl,inactive
18,O=C1CCCCC1,inactive
19,CC=C(Cl)Cl,inactive
20,BrC/C=C/CBr,inactive

row,SMILES,Potency
1,O=[N+]([O-])c1cccc(Cl)c1,inactive
2,CC(=O)OCCC(C)C,inactive
3,C=CC(=O)NC(C)C,inactive
4,c1ccc(Oc2ccccc2)cc1,inactive
5,CCCCCCCCN,inactive
6,CC(O)COC(C)(C)C (stereo not given),inactive
7,C=Cc1ccc(C=C)cc1,inactive
8,CC/C=C/C#N,inactive
9,COc1cccc2sc(N)nc12,inactive
10,Nc1ccccc1S(=O)(=O)O,inactive
11,c1ccc2c(c1)ccc1ncccc12,inactive
12,CC(=O)c1cc(C)oc1C,inactive
13,COC(=O)c1ccccc1,inactive
14,COCCOC(=O)c1ccccc1C(=O)OCCOC,inactive
15,COc1ccc(N)c(C)c1,inactive
16,Cc1c(N)cccc1[N+](=O)[O-],inactive
17,Cc1ccc(C)cc1,inactive
18,Nc1cc(Cl)c(N)c(Cl)c1,inactive
19,Cc1ccc(Cl)cc1N,inactive
20,C(=C/c1ccccc1)/c1ccccc1,inactive
